Assay [1] has as its target Lysosomal acid glucosylceramidase (Homo sapiens) (UniProt P04062). Briefly: Glucocerebrosidase-p2 (AID 348; in the data active = potency below about 10 µM; also: potency is read from the fitted curve at half-maximal effect). The settings on record: purified GBA, blue fluorogenic substrate, 40 min. In short, it runs like this:
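Normal human glucocerebrosidase (0.2 nM) with blue fluorogenic substrate (80 uM final) in citrate/phosphate pH 5.9 with 10mM sodium taurocholate, 0.01% tween-20; 40 min RT, NaOH/glycine stop; fluorescence Ex 365/Em 440; AC50 from a titration from 0.6 nM upwards.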

The nature of assay [2]: AP1 Signaling Pathway (AID 357).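 Also: ME-180 reporter cells stimulated with EGF at its EC50 level; % is scaled to controls: 0 for no effect and ±100 for the full control effect.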 To be noted: ME-180 AP-1-bla reporter, EGF-induced, beta-lactamase ratio, 5 h; at 7.69 µM (top of the series) unless noted. In short, it runs like this:
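A ratiometric CCF4 readout (405 nm excitation; 460 and 530 nm emission) quantified AP-1-driven beta-lactamase in ME-180 cells after 5 h with compound and EC50 EGF; AC50 values were derived for activators and inhibitors.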

Assay [3] has as its target Cytochrome P450 1A2 (Homo sapiens) (UniProt P05177). Briefly: p450-cyp1a2 (AID 410; calls by dose curve; also: potency is read from the fitted curve at half-maximal effect). To be noted: recombinant CYP1A2, luciferin-ME demethylation, luminescence; series mostly up to 11.4 µM. In short, it runs like this:
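20nM CYP1A2, 100uM Luciferin-ME (=Km), 100mM KPO4; cpd 10 min RT; +NADPH regen, 60 min RT; stop/detect 20 min; luminescence. Normalized to furafylline 57 uM = full inhibition.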

Assay [4] can be described thus: NFAT Signaling Pathway (AID 444).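 Also: carbachol stimulus at about its EC50 of 1 µM final; % is scaled to controls: 0 for no effect and ±100 for the full control effect.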 To be noted: Jurkat NFAT-bla M1, carbachol, beta-lactamase ratio, 5 h; at 7.69 µM (top of the series) unless noted. The procedure, abridged: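 Jurkat cells carrying an NFAT-driven β-lactamase reporter and co-transfected muscarinic M1 receptor were treated with compound plus carbachol (1 uM final, an EC50 level) for 5 h at 37 °C. CCF4 loading followed for 1 h at RT; 460/530 nm ratio gave %activity.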

Assay [5] in a line: Stat Signaling Pathway (AID 446).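 Also: ME-180 cervical cancer cells given 40 pM IL-6 alongside compound; SIE-controlled beta-lactamase reporter measured as 460/530 nm FRET emission ratio; % is scaled to controls: 0 for no effect and ±100 for the full control effect.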 To be noted: ME-180 (cervical carcinoma) SIE beta-lactamase reporter, IL-6 stimulated, 5 h; at 7.69 µM (top of the series) unless noted. The procedure, abridged:
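FRET read-out (405 nm excitation, 460/530 nm emission) of a beta-lactamase reporter under a STAT-inducible element in ME-180 cervical carcinoma cells. Cells with compound receive 40 pM IL-6 for 5 h. Values are normalised to AC90 stimulation and AC90 JAK-inhibitor controls.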

Assay [6] deals with Glucocorticoid receptor (Homo sapiens) (UniProt P04150). Briefly: GR-GFP Redistribution (AID 450;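 active = compounds whose dose series gives a full or clear partial fitted curve of increased nuclear translocation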; also: potency is read from the fitted curve at half-maximal effect). The settings on record: U2OS GR-GFP nuclear translocation, laser cytometry, 2 h.
Assay [7] shares this target. Put plainly: GR-EFC Redistribution (AID 451; calls by dose curve; also: potency is read from the fitted curve at half-maximal effect). To be noted: CHO-K1 GR-EFC translocation, beta-gal luminescence, 2 h. In short, it runs like this:
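CHO-K1 cells stably expressing nuclear-localized β-gal enzyme acceptor and GR fused C-terminally to the enzyme donor fragment; ligand-driven nuclear translocation restores β-gal by complementation. Compounds titrated up to 46 uM final, 2 h at 37 °C; luminescence read.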

The target of assay [8] is Mitogen-activated protein kinase 10 (Mus musculus) (UniProt Q61831). Put plainly: JNK3 AlphaScreen Assay (AID 530).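 Also: kinase came from lysate of stimulated human HepG2 cells; % is scaled to controls: 0 for no effect and ±100 for the full control effect.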 To be noted: JNK3 lysate, c-Jun phosphorylation; series mostly up to 11.4 µM. The procedure, abridged: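 Biotinylated GST-cJun(1-79) served as substrate for JNK3 in HepG2 lysates stimulated with IL-1beta and TNF-alpha. ATP was 10 uM final, pH 7.6. Ser73 phosphorylation was quantified by AlphaScreen (680 nm excitation).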

The target in assay [9] is 3',5'-cyclic-AMP phosphodiesterase 4B (Homo sapiens) (UniProt Q07343). Put plainly: qHTS Assay for Inhibitors of PDE-IV (AID 607; active = well fitted activation curve with a large enough effect in the main read-out, with a control signal flat, not every such curve was filed as active; also: % of control where 0% means no effect). To be noted: HEK293 ACTOne CNG channel cells, membrane potential fluorescence; series mostly up to 22.9 µM. The procedure, abridged: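 Cell-based read-out of cAMP via a modified cyclic nucleotide-gated channel and membrane potential dye (535/590 nm) in HEK293 cells expressing PDE4 endogenously. Compounds tested up to 22.9 uM final; 100 uM RO 20-1724 reference.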

For assay [10], the target named is Cytochrome P450 2C9 (Homo sapiens) (UniProt P11712). Briefly: qHTS Assay for Inhibitors and Substrates of Cytochrome P450 2C9 (AID 883; active = well fitted curve in the direction sought with a large enough effect; an effect the other way counts as inactive or inconclusive; also: % is scaled to controls: 0 for no effect and ±100 for the full control effect; nearly all actives have a fitted effect of over 60% in size). The settings on record: recombinant CYP2C9, luciferin-H luminescence, 60 min; series mostly up to 11.4 µM. In short, it runs like this: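 Human CYP2C9 (10nM) hydroxylated Luciferin-H (100uM, at its KM) to luciferin in 25mM KPO4. Compound was preincubated 10 min at 37C, then NADPH regeneration started a 60 min reaction at 37C. Luminescence was read after detection reagent, normalized to 57uM sulphaphenazole.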

The target in assay [11] is Cytochrome P450 3A4 (Homo sapiens) (UniProt P08684). Put plainly: qHTS Assay for Inhibitors and Substrates of Cytochrome P450 3A4 (AID 884; active = well fitted curve in the direction sought with a large enough effect; an effect the other way counts as inactive or inconclusive; also: potency is read from the fitted curve at half-maximal effect; nearly all actives have a fitted effect of over 50% in size). The settings on record: recombinant CYP3A4, Luciferin-PPXE luminescence; series mostly up to 57.1 µM. In short, it runs like this: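 Luminescent readout of luciferin produced by CYP3A4 (20 nM) dealkylation of Luciferin-PPXE, 25 uM (its KM). NADPH-driven reaction ran 60 min at RT after 10 min compound preincubation; data scaled to 57 uM ketoconazole as 100% inhibition.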

The target is the same in assay [12]. Briefly: qHTS Assay for Activators of Cytochrome P450 3A4 (AID 885; active = well fitted curve in the direction sought with a large enough effect; an effect the other way counts as inactive or inconclusive; also: nearly all actives have a fitted effect of over 65% in size). The settings on record: recombinant CYP3A4, Luciferin-PPXE luminescence, 60 min; series mostly up to 11.4 µM. In short, it runs like this:
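Luminescent readout of luciferin formed from 25 uM Luciferin-PPXE (KM level) by 20 nM CYP3A4 in 200 mM KPO4, with 60 min NADPH-driven reaction at room temperature after 10 min compound exposure. Ketoconazole (57 uM) defined 100% inhibition.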

Values without a mark were called inactive. Results filed as inconclusive are left out. Activity calls are given as the source filed them. Unless noted, calls follow the shape of the dose curve; as a rule, active = well fitted curve in either direction with a large enough effect (not every such curve was filed as active); inconclusive = small, poorly fitted or top-dose-only effect, or another doubt; inactive = flat fitted curve, though single readings scatter.

Chain of 3',5'-cyclic-AMP phosphodiesterase 4B (Homo sapiens) (Q07343 whole entry, looked up): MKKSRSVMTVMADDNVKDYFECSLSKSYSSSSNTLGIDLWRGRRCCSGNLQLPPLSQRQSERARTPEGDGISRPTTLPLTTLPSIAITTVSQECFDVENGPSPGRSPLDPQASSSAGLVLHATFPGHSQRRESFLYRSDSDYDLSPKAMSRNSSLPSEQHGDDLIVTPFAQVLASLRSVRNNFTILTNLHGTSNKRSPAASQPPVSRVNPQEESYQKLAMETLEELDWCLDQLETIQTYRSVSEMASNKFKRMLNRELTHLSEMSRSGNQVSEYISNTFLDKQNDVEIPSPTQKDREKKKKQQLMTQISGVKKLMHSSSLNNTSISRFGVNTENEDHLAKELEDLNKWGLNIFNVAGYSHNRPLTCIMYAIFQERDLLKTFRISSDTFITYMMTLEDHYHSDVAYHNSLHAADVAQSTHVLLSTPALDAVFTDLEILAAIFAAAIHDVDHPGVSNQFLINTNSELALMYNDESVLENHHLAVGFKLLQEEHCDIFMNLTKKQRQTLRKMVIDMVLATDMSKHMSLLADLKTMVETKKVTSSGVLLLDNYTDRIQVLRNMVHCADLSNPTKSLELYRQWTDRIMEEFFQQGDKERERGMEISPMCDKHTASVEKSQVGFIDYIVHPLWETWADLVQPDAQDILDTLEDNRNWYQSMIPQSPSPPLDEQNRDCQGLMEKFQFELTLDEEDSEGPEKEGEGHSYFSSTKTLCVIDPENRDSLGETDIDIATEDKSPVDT
Chain of Lysosomal acid glucosylceramidase (Homo sapiens) (P04062 whole entry, looked up): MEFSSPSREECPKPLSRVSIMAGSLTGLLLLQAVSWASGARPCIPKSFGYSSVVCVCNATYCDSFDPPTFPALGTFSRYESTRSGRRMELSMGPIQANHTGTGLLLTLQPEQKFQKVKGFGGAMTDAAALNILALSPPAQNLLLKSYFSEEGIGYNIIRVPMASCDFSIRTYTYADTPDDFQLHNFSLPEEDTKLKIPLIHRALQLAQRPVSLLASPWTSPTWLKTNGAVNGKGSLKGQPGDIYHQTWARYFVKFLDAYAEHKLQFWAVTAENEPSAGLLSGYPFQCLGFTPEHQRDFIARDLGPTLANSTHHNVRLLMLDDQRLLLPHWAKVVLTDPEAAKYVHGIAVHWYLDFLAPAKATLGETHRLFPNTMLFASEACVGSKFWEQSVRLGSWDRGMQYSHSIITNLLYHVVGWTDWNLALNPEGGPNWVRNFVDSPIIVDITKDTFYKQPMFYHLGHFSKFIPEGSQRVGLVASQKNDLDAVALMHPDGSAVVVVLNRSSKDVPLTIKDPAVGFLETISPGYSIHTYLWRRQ
Chain of Cytochrome P450 2C9 (Homo sapiens) (P11712 whole entry, looked up): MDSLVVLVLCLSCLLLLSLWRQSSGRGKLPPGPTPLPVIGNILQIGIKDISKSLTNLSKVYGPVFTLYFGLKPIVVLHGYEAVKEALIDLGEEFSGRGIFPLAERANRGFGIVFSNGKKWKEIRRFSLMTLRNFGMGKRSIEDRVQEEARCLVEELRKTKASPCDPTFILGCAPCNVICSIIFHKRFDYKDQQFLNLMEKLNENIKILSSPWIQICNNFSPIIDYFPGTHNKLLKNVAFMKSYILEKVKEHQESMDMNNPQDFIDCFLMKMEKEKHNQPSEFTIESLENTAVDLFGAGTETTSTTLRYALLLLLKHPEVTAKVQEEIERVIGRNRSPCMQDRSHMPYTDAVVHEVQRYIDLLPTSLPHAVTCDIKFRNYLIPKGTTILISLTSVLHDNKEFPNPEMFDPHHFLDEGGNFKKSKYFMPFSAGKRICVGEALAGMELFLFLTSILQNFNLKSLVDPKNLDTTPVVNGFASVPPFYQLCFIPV
Chain of Glucocorticoid receptor (Homo sapiens) (P04150 whole entry, looked up): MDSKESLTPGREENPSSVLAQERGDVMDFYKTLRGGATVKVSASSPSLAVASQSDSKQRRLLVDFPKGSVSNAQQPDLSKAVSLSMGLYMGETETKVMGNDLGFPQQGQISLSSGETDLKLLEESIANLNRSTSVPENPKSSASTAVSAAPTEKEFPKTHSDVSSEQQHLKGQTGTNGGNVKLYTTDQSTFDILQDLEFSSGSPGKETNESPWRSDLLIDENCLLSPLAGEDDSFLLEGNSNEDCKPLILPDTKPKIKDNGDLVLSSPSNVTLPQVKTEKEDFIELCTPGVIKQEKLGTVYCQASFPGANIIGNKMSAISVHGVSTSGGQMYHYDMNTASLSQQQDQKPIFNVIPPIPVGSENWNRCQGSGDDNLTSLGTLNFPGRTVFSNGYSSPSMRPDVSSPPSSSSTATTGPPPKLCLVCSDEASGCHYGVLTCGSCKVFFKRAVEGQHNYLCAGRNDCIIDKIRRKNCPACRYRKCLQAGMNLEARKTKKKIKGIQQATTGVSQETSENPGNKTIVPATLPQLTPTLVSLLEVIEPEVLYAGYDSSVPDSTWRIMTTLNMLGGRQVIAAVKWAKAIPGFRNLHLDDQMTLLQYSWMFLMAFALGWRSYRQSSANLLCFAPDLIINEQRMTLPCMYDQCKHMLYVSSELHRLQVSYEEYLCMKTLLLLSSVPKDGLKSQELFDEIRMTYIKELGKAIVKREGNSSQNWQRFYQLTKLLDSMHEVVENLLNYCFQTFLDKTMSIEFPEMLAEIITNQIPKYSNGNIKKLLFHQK
Chain of Cytochrome P450 1A2 (Homo sapiens) (P05177 whole entry, looked up): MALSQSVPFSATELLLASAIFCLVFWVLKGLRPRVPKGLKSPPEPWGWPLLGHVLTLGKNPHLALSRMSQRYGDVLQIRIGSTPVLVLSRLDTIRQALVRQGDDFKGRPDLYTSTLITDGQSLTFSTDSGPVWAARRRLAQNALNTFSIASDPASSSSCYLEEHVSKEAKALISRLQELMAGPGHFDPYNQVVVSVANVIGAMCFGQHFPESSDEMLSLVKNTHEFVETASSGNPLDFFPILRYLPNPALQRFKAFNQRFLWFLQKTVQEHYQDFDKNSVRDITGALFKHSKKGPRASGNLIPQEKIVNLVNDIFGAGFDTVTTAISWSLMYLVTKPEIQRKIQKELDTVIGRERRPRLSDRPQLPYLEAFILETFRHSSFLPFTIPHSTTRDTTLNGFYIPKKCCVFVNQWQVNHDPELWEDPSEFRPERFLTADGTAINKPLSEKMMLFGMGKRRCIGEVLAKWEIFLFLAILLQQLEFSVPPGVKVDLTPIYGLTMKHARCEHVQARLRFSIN
Chain of Cytochrome P450 3A4 (Homo sapiens) (P08684 whole entry, looked up): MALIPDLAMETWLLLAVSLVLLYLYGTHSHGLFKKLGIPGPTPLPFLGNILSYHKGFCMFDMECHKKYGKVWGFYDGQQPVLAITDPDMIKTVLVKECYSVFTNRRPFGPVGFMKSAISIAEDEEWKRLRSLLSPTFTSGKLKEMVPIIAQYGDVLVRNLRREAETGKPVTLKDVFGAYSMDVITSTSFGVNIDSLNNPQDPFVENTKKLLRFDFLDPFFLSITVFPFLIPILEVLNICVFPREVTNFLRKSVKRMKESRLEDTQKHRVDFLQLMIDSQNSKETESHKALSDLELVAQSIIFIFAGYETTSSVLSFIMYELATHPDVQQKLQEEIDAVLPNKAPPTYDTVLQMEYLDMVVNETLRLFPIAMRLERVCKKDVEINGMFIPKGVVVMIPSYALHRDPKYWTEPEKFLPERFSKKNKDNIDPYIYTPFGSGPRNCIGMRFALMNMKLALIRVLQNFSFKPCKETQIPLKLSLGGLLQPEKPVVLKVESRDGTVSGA

`O=S(=O)(O)[C@@H](CO)c1ccccc1` (tested in a mixture with another compound): the Potency in assay [1] was over 11.4 µM; in [6], over 46 µM; in [7], over 9.22 µM. Besides, the activity change, negative = inhibition was -0.645% in assay [2], -1.9% [at 2.29 µM] in assay [3] and 3.56% in assay [4]. The activity, negative = inhibition in assay [5] is -7.29%. Besides, the Potency entry in assay [8] and in assay [9] was “inactive” in each case.
As to `NS(=O)(=O)c1cc(Br)c(N=Nc2ccc(O)c3ncccc23)c(Br)c1`, the Potency in assay [1] was over 11.4 µM; in assay [3], 1.26 µM (active); in assay [6], over 46 µM; in assay [7], over 9.22 µM. Besides, the activity change, negative = inhibition is -0.828% in assay [2] and 10.5% in assay [4]. Further, the activity, negative = inhibition in [5] is 21.9%. Moreover, the Potency result in assay [8], in [9] and in [10] was “inactive” throughout.
With `CCOC(=O)[C@]1(CC(=O)O)CCCC1=O`, the results for the Potency in [1], in [6] and in assay [7] were over 11.4 µM, over 46 µM and over 9.22 µM, respectively. Further, the values for the activity change, negative = inhibition in [2] and in [4] were -0.0726% and -7.19%, respectively. For the same molecule, the Potency result in assay [3], in [8] and in assay [9] was “inactive” in each case. Also, the activity, negative = inhibition in [5] is -19.1%.
Take `O=C1Nc2ccccc2C1=Nc1ccc(S(=O)(=O)Nc2nccs2)cc1`: the Potency in assay [1] was over 11.4 µM; in [6], over 46 µM; in [7], over 9.22 µM. Besides, the activity change, negative = inhibition was -7.86% in [2] and 12.8% in assay [4]. Further, the Potency result in assay [3], in [8] and in assay [9] was “inactive” throughout. The activity, negative = inhibition in assay [5] is -9.11%.
Turning to `O=C(O)CSc1nnc2c3ccccc3c3ccccc3c2n1`, the Potency in [1] is over 11.4 µM; in assay [3], 0.0794 µM (active); in [6] it was over 46 µM; in assay [7], over 9.22 µM. Also, the activity change, negative = inhibition in [2] is -9.84%; in assay [4], 22.2%. Besides, the activity, negative = inhibition in assay [5] was 10.3%. The Potency entry in [8] and in [9] was “inactive” throughout.
As to `NNC(=O)Cc1cccnc1`, the Potency is over 11.4 µM in [1]; 0.631 µM (active) in [3]; over 46 µM in assay [6]; over 9.22 µM in assay [7]; 3.16 µM (active) in assay [11]. The activity change, negative = inhibition is -8.16% in assay [2] and 7.3% in assay [4]. The activity, negative = inhibition in [5] is 3.84%. Also, the Potency entry in [8], in assay [9], in assay [10] and in assay [12] was “inactive” in each case.
Turning to `COc1c(NC(C)=O)c2ccccc2c2ccccc12`, the Potency in assay [1] was over 11.4 µM; in [3], 0.398 µM (active); in assay [6], over 46 µM; in assay [7] it was over 9.22 µM. For the same molecule, the activity change, negative = inhibition in [2] was -1.26%; in assay [4] it was -6.36%. Further, the activity, negative = inhibition in [5] is 1.8%. The Potency entry in assay [8], in assay [9] and in [10] was “inactive” throughout.
In the case of `Cc1[nH]c2ccccc2c1-c1cc(-c2cc(-c3c(C)[nH]c4ccccc34)on2)no1`, the Potency in [1] was over 11.4 µM; in [3], 0.398 µM (active); in assay [6], over 46 µM; in assay [7], over 9.22 µM. Besides, the activity change, negative = inhibition was 5.07% in assay [2] and -7.58% in assay [4]. Further, the activity, negative = inhibition in assay [5] was -1.93%. In addition, the Potency entry in assay [8], in assay [9] and in assay [10] was “inactive” in each case.

The values are drawn from PubChem BioAssay (NCATS).
